Hits are enriched below; roughly 13% of the tested compounds scored in any of these assays.
HCMV inh: human cytomegalovirus inhibition; HFF cells, HCMV-luciferase reporter, 72 h; stronger effect = lower value; activity change, negative = inhibition, % at 57.5 µM; actives 4.5% (n = 410,000); AID 1259415; in the data active = activity change below about -60%; inconclusive = no clear call, values can overlap the other calls; inactive = above about -39%
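HFF cells seeded 16 h at 37C, treated with compounds, infected with luciferase-reporter HCMV at MOI 1 PFU/cell; luciferase read at 72 h post infection, normalized to buffer-only and Salinomycin controls.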
Pf growth 96h: P. falciparum growth inhibition at 96 hours | actives 6.9% (n = 320,000) | P. falciparum luciferase reporter growth, 96 h | AID 504834 | Potency, µM (series often up to 28.7 µM), without a hit: at the highest dose activity change, negative = inhibition, hits mostly inhibitors; note: potency is the fitted concentration of half-maximal effect
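Two-generation exposure (96 h) targets delayed-death phenotype. Reporter parasites carrying integrated firefly luciferase, in red cells at 2% hematocrit and 0.05% parasitemia final, kept at 37 C, 5% CO2; luminescence loss indicates inhibition.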
Pf growth 48h: P. falciparum growth inhibition at 48 hours (one generation). P. falciparum luciferase growth in erythrocytes, 48 h. Potency, µM (series often up to 28.7 µM), for the others: at the highest dose activity change, negative = inhibition, most hits filed as inhibitors. actives 5.9% (n = 310,000). AID 504832; note: potency is the fitted concentration of half-maximal effect
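Cell-based growth assay: transgenic P. falciparum expressing firefly luciferase, cultured in red cells within RPMI 1640 containing 0.5% w/v Albumax, 24 mM bicarbonate and gentamycin. A drop in luciferase activity indicates inhibition.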
HCV inhibitor: HCV inhibition; Huh7.5.1 HCVcc-Cre infection, luciferase reporter, 44 h; Potency, µM (titrated, usually from 41.8 µM), for the others: top-dose activity change, negative = inhibition, usual class: inhibitors; actives 3.4% (n = 340,000); note: potency is the fitted concentration of half-maximal effect
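After 44 h co-culture of compound, cells and HCVcc-Cre (~0.5 moi), substrate is added for 15 min at room temperature and luciferase measured over 15 sec. Cells were seeded at 1,000/well and pre-cultured 4 h.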
* marks the source's active call; other numbers are inactive results; ? = inconclusive; . = not tested or not shown; + = active, no number. Unless noted, calls come from the whole dose curve; as a rule, active = well fitted inhibition curve with a large enough effect; inconclusive = small, poorly fitted or top-dose-only effect, or another doubt; inactive = no such curve, though single readings can be large or run the other way. % is set by controls: 0 for no effect and ±100 for the full control effect.

SMILES	HCMV inh	Pf growth 96h	Pf growth 48h	HCV inhibitor
COc1ccccc1NS(=O)(=O)c1ccc(C(=O)NCc2ccncc2)cc1	+	22.0%	41.6%	-7.5%
COc1ccc(Cl)cc1N(C)C(=O)Cc1noc2ccc(C)cc12	-16.3	.	.	.
NC(=O)c1c(-c2ccc(Cl)cc2Cl)csc1NC(=O)Cc1ccccc1	-65.1*	24.1%	?	?
CC(C)CN(C(=O)CCCc1nc2ccccc2c(=O)[nH]1)c1c(N)n(Cc2ccccc2)c(=O)[nH]c1=O	-9.0	-7.6%	24.3%	0.8%
CC(c1nnnn1C(C)(C)C)N(Cc1cccnc1)Cc1ccccc1Cl (centres undefined)	-11.1	.	13.1µM*	?
Cc1oc2cc3oc(=O)c(CC(=O)NCc4ccccc4)c(C)c3cc2c1C	-36.9	.	.	.
CCc1nn(CC(=O)NCCCc2ccccc2)c(=O)c2cc3ccccc3n12	2.0	.	.	.
Cc1ccc(CNC(=O)c2nc(SCc3cccc(C)c3)ncc2Cl)cc1	-10.1	.	.	.
O=C(C[n+]1ccc(/C=N/O)cc1)NC1CCCCC1	?	-37.6%	10.4µM*	7.2%
COc1ccc(NC(=O)C/C(C)=N/NC(=O)C2CCCCC2)c([N+](=O)[O-])c1	-7.2	10.4µM*	30.6%	-14.6%
Cc1cnn(C(=O)c2cc(-c3ccccc3)nc3ccccc23)c1	35.8	5.5%	38.8%	11.9%
N[C@H]1CC[C@@]23CCCN2C(=O)CCC[C@H]3[C@H]1Cc1ccccc1	15.2	.	.	.
Cc1cc(NC(=O)C2CCCCC2)nc2c1c(=O)oc1ccccc12	5.3	6.57µM*	15.1%	?
O=C(c1ccc(-c2ccc([N+](=O)[O-])cc2)o1)N1CCN(S(=O)(=O)c2cccs2)CC1	-60.6*	22.9%	17.8%	7.5%
COc1ccc(-c2cc(-c3ccccc3)c(C#N)c(S(C)(=O)=O)n2)cc1	-65.7*	?	.	25.9%
Cc1cccc(N(CC(O)CON=C2c3ccccc3-c3ccccc32)S(C)(=O)=O)c1 (centres undefined)	?	13.1µM*	.	?
COc1ccc(/C=C/C(=O)c2ccc3c(c2)OCCO3)cc1[N+](=O)[O-]	178.4	7.8%	-2.8%	31.6µM*
Cc1cc(Cl)c2oc(C(=O)NCCC3CCCCO3)c(C)c2c1 (centres undefined)	74.6	-19.8%	59.1%	25.1µM*
O=S(=O)(NCC(c1ccco1)N1CCN(c2ccccc2)CC1)c1ccccc1 (centres undefined)	46.9	.	.	.
Cc1nn(-c2ccccc2)c2sc(C(=O)NC3CC3)cc12	47.3	-3.1%	?	12.6µM*
CCOC(=O)N1CCc2c(sc(NC(C)=O)c2C(N)=O)C1	-21.6	.	.	-0.3%
CCOC(=O)c1ccc(NC(=O)c2c(NCc3cc(OC)ccc3OC)sc3c2CCC3)cc1	-11.6	.	.	.
O=C(Cc1ccc(NC(=O)N2CCCCc3ccccc32)cc1)NCc1ccccc1Br	25.5	.	.	.
Cc1ccccc1C(=O)n1nc(-c2ccco2)nc1NCc1cccs1	25.3	.	.	.
CC(=O)N1CCCc2cc(S(=O)(=O)N(C)CC(=O)Nc3ccc(C)cc3C)ccc21	-26.3	.	.	.
SMILES	HCMV inh	Pf growth 96h	Pf growth 48h	HCV inhibitor
O=[N+]([O-])c1ccc(O)c2ncccc12	-98.7*	9.53µM*	13.5µM*	?
C#CCN(C[C@H]1[C@H](OC(=O)Nc2cccs2)[C@H](OC(=O)Nc2cccs2)C[C@H]2C(=O)N(c3ccccc3)C(=O)[C@@H]12)S(=O)(=O)c1ccc(C)cc1	-9.1	.	.	.
Cc1ccc(NC(=O)CCNS(=O)(=O)c2ccc3c(c2)CCN3C(=O)C2CC2)c(Cl)c1	-18.3	.	.	.
Cn1nnnc1SCCCNCc1ccccc1OCc1ccc(F)cc1	-34.6	.	.	.
Cc1ccc(SSc2cc(C)ccc2N)c(N)c1	-80.8*	-84.8%	-9.9%	?
COc1ccc(N/C=C\C(=O)c2ccc(C)cc2)cc1OC	-33.2	?	38.4%	-22.2%
COC(=O)Cn1cc(C(=O)c2ccccc2F)c2ccccc21	-3.8	1.65µM*	6.9%	-4.3%
CCOc1ccccc1NC(=O)c1cc(=O)c2ccc(C)cc2o1	12.9	.	.	.
Cn1c(C(=O)N2CCN(Cc3ccc4c(c3)OCO4)CC2)cc2sccc21	-25.2	10.4µM*	?	?
OCC1(CCOc2ccccc2)CCN(Cc2ccncc2)CC1	72.2	?	?	12.0%
N#CCC(CNc1ncc(C(F)(F)F)cc1Cl)OC(=O)c1ccc(Cl)cc1 (centres undefined)	-62.5*	?	?	?
CCc1cccc2c(C(=O)COC(=O)/C=C/c3ccccc3OC)c[nH]c12	-8.4	13.1µM*	?	?
Cc1cc(C)c2oc(-c3cccc(NC(=O)c4cc5ccccc5o4)c3)nc2c1	5.6	.	.	.
O=C(CN1CCc2cc3c(cc2C1)OCCCO3)Nc1ccc(S(=O)(=O)N2CCCC2)cc1	-9.5	13.1µM*	?	-4.7%
O=C1[C@H]2[C@@H](c3ccc(F)cc3)N3C(=O)N(c4cccc(F)c4)C(=O)[C@@]3(Cc3ccccc3)[C@H]2C(=O)N1C1CCCCC1	1.2	?	?	-4.8%
Cc1ccc(NC(=O)CSc2nc3ccc(NC(=O)COc4ccc(C)cc4)cc3s2)cc1	-19.3	.	.	.
Cc1cc(C)cc(NC(=O)c2ccc([N+](=O)[O-])o2)c1	-34.2	?	13.1µM*	?
CS(=O)(=O)Nc1ccc(C(=O)NCCSCc2ccccc2)cc1	3.0	13.1µM*	?	2.2%
CC1CCc2nc(NC(=O)CN3CCN(Cc4ccc5c(c4)OCO5)CC3)sc2C1 (centres undefined)	-62.9*	?	?	31.6µM*
Cc1cc(-c2ccc(C)c(S(=O)(=O)N3CCN(c4ccc([N+](=O)[O-])cc4)CC3)c2)on1	-73.0*	?	?	?
O=C(c1ccccc1F)c1cn(Cc2ccc(F)cc2)c2ccccc12	-1.2	7.38µM*	-5.0%	7.8%
CN(Cc1ccccc1)c1nc(CN2CCOCC2)nc2scc(-c3ccccc3)c12	-33.1	?	?	11.4%
Nc1nonc1C(=O)NCCNCc1cc(Br)ccc1OCc1ccc(F)cc1	-21.4	1.0%	?	?
CCCCn1c(=N)n(CC(O)COc2ccc(C)cc2)c2ccccc21 (centres undefined)	-33.8	.	2.33µM*	11.2µM*
COc1ccc(C(=O)Nc2ccccc2-c2nc3ccccc3s2)cc1OC	-23.3	.	.	.
SMILES	HCMV inh	Pf growth 96h	Pf growth 48h	HCV inhibitor
CSc1cccc(NS(=O)(=O)c2ccc3c(c2)oc(=O)n3C)c1	?	11.7µM*	.	-17.5%
COc1ccc(CN(C)C(=O)c2ccc(COc3ccccc3)cc2)c(OC)c1	-39.2	?	?	?
Fc1cccc(NC(=S)NCCCN2CCOCC2)c1	-29.6	131.2%	6.2%	-5.2%
O=c1c2cnn(-c3ccccc3)c2nc(-c2cccs2)n1-c1ccc(Cl)cc1	-23.1	?	?	?
O=C(Nc1ccc(C(O)(C(F)(F)F)C(F)(F)F)cc1)c1ccc(Cl)c([N+](=O)[O-])c1	-15.9	10.4µM*	11.7µM*	?
COc1ccc(C(=O)N/N=C/c2ccc(OC(=O)c3cccc4ccccc34)c([N+](=O)[O-])c2)cc1	-10.8	9.28µM*	30.2%	?
